Shiga inhibitor = A qHTS for Small Molecule Inhibitors of Shiga Toxin; Vero cells, Shiga toxin protein synthesis inhibition reporter; inhibition, % at 38.7 µM; actives 9.2% (n = 290,000); in the data active = inhibition mostly above about 28%, no sharp cut-off; inactive = mostly below about 43%; also: 0% is about no effect
NS1 inh = qHTS Assay for Inhibitors of Influenza NS1 Protein Function | actives 0.4% (n = 270,000) | AID 2326, 2010 | Potency, µM (highest dose often 46.1 µM), without a hit: top-dose activity, positive = more growth; also: potency is read from the fitted curve at half-maximal effect; actives are rising curves; nearly all actives have a fitted effect of over 50% in size
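Read-out: OD600 growth recovery of NS1-expressing budding yeast. Cells grown overnight at 30C in -URA glucose medium, washed, resuspended and diluted 1:100 in 2% galactose assay medium, pH 6.0. Same strain lacking NS1 served as positive control.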
Cycloheximide cs = Cycloheximide Counterscreen for Small Molecule Inhibitors of Shiga Toxin | AID 2314, 2010 | cell reporter, cycloheximide protein synthesis inhibition counterscreen | actives 12% (n = 300,000) | max response, %; in the data active = max response mostly above about 13%, no sharp cut-off; inactive = mostly below about 14%; also: read at 38.3 µM for the half of the compounds with a filed dose; 0% is about no effect
SARS PLP yeast = qHTS of Yeast-based Assay for SARS-CoV PLP. S. cerevisiae expressing SARS-CoV PLpro, growth rescue. Potency, µM (highest dose often 32.9 µM), for inactives: at the highest dose activity, positive = growth rescue, actives largely listed as activators. actives 0.19% (n = 330,000). AID 485353, 2010; also: potency is read from the fitted curve at half-maximal effect; 0% is about no effect; nearly all actives have a fitted effect of over 55% in size
Starred values were filed as active, the others as inactive; i = inactive; ? = inconclusive; · = no result given; + = active, no number. Only some compounds are listed: those with a hit (about 12% of all), similar ones and a draw of the others. Unless noted, calls follow the shape of the full dose curve.

SMILES | Shiga inhibitor | NS1 inh | Cycloheximide cs | SARS PLP yeast
Clc1cccc2sc(N3CCCC3)nc12 | + | -9% | 20* | -2%
CCOC(=O)c1ccc(NC(=O)Nn2cnnc2)cc1 | -1 | -8% | 9 | 2%
Cc1cc(C(=O)CSc2nc3ccccc3c(=O)[nH]2)c(C)n1CC1CCCO1 (stereo unspecified) | 143* | 0% | 43* | -4%
CC(Sc1nnnn1C)C(=O)Nc1cc(S(=O)(=O)N2CCCCC2)ccc1Cl (stereo unspecified) | · | · | · | -1%
CCN1C(=O)/C(=C2/C=Cc3ccccc3N2CC)SC1=S | 81 | · | 14* | 0%
COc1c2c(nc3ccccc13)OC(C(C)(O)CO)C2 (stereo unspecified) | -17 | 0% | -3 | -1%
Cc1nc2ccccc2nc1CN1CCC(CO)(CC2CCCCO2)CC1 (stereo unspecified) | 4 | 2% | -3 | 1%
Cc1ccc(CCNC(=O)C2CCC(=O)N(Cc3ccccc3F)C2)o1 (stereo unspecified) | 102* | 4% | 40* | -1%
O=C(CC1SC(=Nc2ccc3c(c2)OCCO3)NC1=O)Nc1ccc(F)cc1F (stereo unspecified) | -6 | -2% | -4 | 0%
Oc1ccccc1CNc1nc2ccccc2n1CCN1CCCCC1 | 13 | -4% | 8 | 9%
Cc1ccc(C2CC(=O)C(C=NCCN3CCN(C(=S)Nc4ccccc4)CC3)=C(O)C2)cc1 (stereo unspecified) | -3 | -5% | -2 | -1%
Cc1ccc(OCc2cc(C(=O)NCc3cc(F)ccc3C)no2)cn1 | 28* | -26% | 22* | -5%
COc1ccc(C(=O)CC(=O)C(=O)Nc2ccccc2)cc1 | 36 | -32% | 22 | 1%
O=C(Nc1cccc(Br)c1)c1cc2ccccc2o1 | 106* | -134% | 92* | -26%
Fc1ccc2c(c1)C(c1ccncc1)=NNC(c1ccccc1)=N2 | 72* | 11% | 62* | -3%
O=C(O)c1cccc(NC(=S)NC(NC(=O)c2ccccc2[N+](=O)[O-])C(Cl)(Cl)Cl)c1 (stereo unspecified) | 22 | · | 7 | 0%
CCOC(=O)c1ccc(CNCc2ccc(Br)cc2)cc1 | -6 | -8% | -2 | 5%
CCCCn1c(N)c(N(CC(C)C)C(=O)c2ccc(N3C(=O)CCC3=O)cc2)c(=O)[nH]c1=O | · | · | · | -3%
Cc1nc(C)n(CC(=O)N2CCCC(C(=O)c3cccc4ccccc34)C2)n1 (stereo unspecified) | 24 | 2% | 14* | 0%
CCOc1ncccc1C(=O)Nc1ccc2nc(C)sc2c1 | 50* | -33% | 14* | -1%
CC(C)(C)n1ncc2c(=O)n(CC(=O)OCc3ccccc3)cnc21 | -19 | -35% | -5 | -4%
CC1(c2ccc(OC(F)F)cc2)NC(=O)N(CC(=O)Nc2ccc(N3CCCCC3)cc2)C1=O (stereo unspecified) | · | · | · | -2%
COC(=O)C1=C[C@@H](C(=O)OC)C2C3=C(C(=O)[C@]2(C)NC(=O)c2ccccc2)[C@H](C)[C@@H]2C(=O)N(C)C(=O)[C@@H]2[C@@H]3C1 (stereo partly specified) | 3 | · | -4 | ·
CCOc1c2ccoc2nc2c(OC)c(OC)ccc12 | 18 | -31% | 18* | -2%
CC1=C(C#N)c2nc(N)c(C#N)c(C)c2/C1=C\c1ccc(OCC(=O)O)c(Cl)c1 | -1 | 10% | -4 | 1%
SMILES | Shiga inhibitor | NS1 inh | Cycloheximide cs | SARS PLP yeast
Cc1cccn2c(=O)c3cc(C(=O)NC4CCCC4)sc3nc12 | -23 | -35% | 19* | -10%
Oc1ccccc1CNc1nccs1 | 18 | 0% | -2 | 3%
CC[C@H](C)[C@H](NC(=O)[C@H](Cc1ccc(O)cc1)NC(=O)[C@H](CCCNC(=N)N)NC(=O)[C@H](CCCNC(=N)N)NC(=O)[C@H](CC(C)C)NC(=O)[C@H](CCC(N)=O)NC(=O)[C@@H](NC(=O)[C@H](CCC(=O)O)NC(=O)[C@H](Cc1ccc(O)cc1)NC(=O)[C@H](CCC(N)=O)NC(=O)[C@H](C)NC(=O)[C@H](CCCNC(=N)N)NC(=O)[C@H](CCC(N)=O)NC(=O)[C@H](CCC(=O)O)NC(=O)[C@H](Cc1cnc[nH]1)NC(=O)[C@@H](NC(=O)[C@H](C)NC(=O)[C@H](Cc1ccc(O)cc1)NC(=O)[C@H](CC(=O)O)NC(=O)CNC(=O)[C@@H]1CCCN1C(=O)[C@H](Cc1ccc(O)cc1)NC(=O)[C@H](CCSC)NC(=O)[C@@H]1CCCN1C(=O)[C@H](CCC(=O)O)NC(=O)[C@H](CC(C)C)NC(=O)[C@@H]1CCCN1C(=O)[C@H](C)N)[C@@H](C)O)[C@@H](C)O)C(=O)N[C@@H](CC(N)=O)C(=O)N[C@H](C(=O)N[C@@H](CC(C)C)C(=O)N[C@H](C(=O)N[C@@H](CCCNC(=N)N)C(=O)N1CCC[C@H]1C(=O)N[C@@H](CCCNC(=N)N)C(=O)N[C@@H](Cc1ccc(O)cc1)C(N)=O)[C@@H](C)O)[C@@H](C)O | -1 | · | -6 | ·
CC(C)Cn1c(SCC(=O)c2ccc(Cl)s2)nnc1-c1ccco1 | 72 | -52% | 33* | -8%
O=C(/C=C/c1c(F)cccc1Cl)Nc1nc2ccccc2[nH]1 | 81* | 10% | 36* | -1%
O=C(COc1ccc(-n2cnnn2)cc1)Nc1cccc(Cl)c1Cl | -17 | 5% | -6 | -1%
NC(=S)N/N=C1\CC(n2nnn(-c3cccc(Cl)c3)c2=S)C2COC1O2 (stereo unspecified) | -9 | · | 8 | 21%
CCOC(=O)c1ccc(NCCc2ccc(OC)c(OC)c2)c(N)c1 | 15 | -20% | 10 | 2%
Cc1ccc(CN2CCN(/N=C/c3ccc(C)s3)CC2)c(C)c1 | -1 | 19% | -4 | 8%
O=C1C(Cl)=C(N2CCCCCC2)C(=O)N1c1ccc(Br)cc1 | 22 | 1% | 3 | -2%
O=C(Nc1sc2c(c1C(=O)O)CCCCC2)c1cccs1 | 129* | · | 66* | -25%
OC(CNCc1cccnc1)COc1ccc2ccccc2c1 (stereo unspecified) | 18 | -6% | 1 | -8%
COc1ccc(NC(=O)C2CCN(c3ncnc4c3nc3n4CCCCC3)CC2)cc1Cl | -3 | -10% | 0 | 3%
COc1nc(C)ccc1-c1noc(-c2ccccn2)n1 | 144* | -6% | 57* | 4%
O=C(C[n+]1ccc2ccccc2c1)c1ccccc1 | 39 | 5% | 20* | -1%
Nc1nc(CSc2nc3ccccc3s2)nc(Nc2ccccc2)n1 | -14 | 7% | 21* | 8%
Cc1cc(NC(=O)c2ccc(Cl)cc2)no1 | 59* | -1% | 32* | -4%
Cc1cc(C)nc(NC(=O)c2ccc3c(c2)OCO3)c1 | 85* | · | 46* | -3%
CCN1CCN(c2ccc(N3CCN(S(=O)(=O)c4cc([N+](=O)[O-])ccc4C)CC3)nn2)CC1 | · | · | · | -4%
CC(C)CC(=O)Nc1cccc(-c2csc(-c3ccccc3)n2)c1 | + | -10% | 39* | -17%
CCCN1CCC(=O)N([C@H](CSc2ccccc2)c2ccccc2)CC1 | 19 | 9% | 24* | -7%
CCCOc1ccc(N2C(=O)CC(N(CCc3ccc(OC)c(OC)c3)C(=O)c3ccccc3)C2=O)cc1 (stereo unspecified) | -6 | -5% | -1 | -1%
CC(C)c1ccc(OCC(=O)N2CCCCCC2)c(Br)c1 | 80* | -43% | 25* | -1%
CC(=O)c1cc(C#N)c(SCc2ccccn2)nc1C | 68* | 1% | 47* | -1%
CC1CCN(C(=S)Nc2ccc(SC(F)F)cc2)CC1 | 64* | 5% | 59* | 18%
SMILES | Shiga inhibitor | NS1 inh | Cycloheximide cs | SARS PLP yeast
COC(=O)[C@]1(CC(C)C)N[C@H](c2ccc(-c3ccc(Cl)c(Cl)c3)cc2)[C@@H]2C(=O)N(C)C(=O)[C@@H]21 | · | · | · | 1%
CCC(=O)NNC(=S)NC(=O)c1ccc(C)cc1 | 51* | -48% | 31* | 1%
CCOC(=O)C1(C(F)(F)F)N=C(c2cccnc2)OC(N2CCCCC2)=N1 (stereo unspecified) | -16 | -7% | -5 | 13%
CC(=O)c1cnc(Nc2cccc(C)c2)s1 | 119* | · | 48* | -2%
N=C1C(c2nc3ccccc3[nH]2)=C(O)CN1c1ccccc1 | 19 | -7% | 10 | -15%
Cc1cc(C(=O)COC(=O)c2ccc[nH]c2=O)c(C)n1-c1ccc(Br)cc1 | 27* | 13% | 48* | -84%
Cc1ccc(NC(=O)c2sc(C)nc2C)c(C)c1 | 36* | 3% | 17* | 1%
Oc1ccccc1C1CC(c2cccs2)=NC(c2cccc(Br)c2)N1 (stereo unspecified) | 71* | · | 42* | -21%
Cc1cc(C(=O)NNC(=S)Nc2cccc(C(F)(F)F)c2)nn1C | 33 | 4% | 18* | 3%
Cc1csc(SCc2nnc(-c3ccc(Cl)cc3)o2)n1 | 91* | -17% | 32* | -15%
CN(C(=O)c1cncc(Br)c1)C1C2CC3CC(C2)CC1C3 (stereo unspecified) | 25 | -10% | 19* | -6%

Screens deposited in PubChem BioAssay by National Center for Advancing Translational Sciences (NCATS).
